Inconclusive results are not listed. Entries that show only a call come without a potency. Active and inactive are the calls of the source. Calls come from the whole dose curve; as a rule, active = well fitted inhibition curve with a large enough effect; inconclusive = small, poorly fitted or top-dose-only effect; inactive = flat fitted curve, though single readings scatter.
Assay: CHOP2 Reporter Counterscreen Assay for Inhibitors of Ubiquitin-specific Protease USP2a;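 note: activated enterokinase alone at 50 pM in a cell-free format rather than USP2a or CHOP2; nearly all actives have a fitted effect of over 55% in size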
Details: purified enterokinase, fluorogenic substrate, 485/531 nm; series mostly up to 38.3 µM
Outline: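 Cell-free counterscreen with pre-activated enterokinase alone (50 pM final) in 20mM Tris-HCl pH 8.0, 2mM CaCl2, 2mM beta-mercaptoethanol, 0.05% CHAPS; compound preincubation 30 min RT, reporter substrate 25nM final, fluorescence read after 10 min (Ex 485/Em 531).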
With Cc1ccc(NC(=O)c2cc(-c3ccco3)nc3ccccc23)cc1S(=O)(=O)N1CCOCC1 the Potency was 7.08 µM (active). With CCc1c(O)nc(SCC(=O)Nc2ccccc2OC)[nH]c1=O the Potency was “inactive”. For COc1cc2c(ccc3cc(OC)c(OC)c(O)c32)cc1O, the Potency was 5.62 µM (active). In the case of CCN1C(=O)CSc2ccc(C(=O)NC3CCCCC3)cc21, the Potency is reported as “inactive”. For O=C(CCn1c(=O)c2ccccc2n(Cc2ccccc2)c1=O)NCc1ccc2c(c1)OCO2, the Potency was “inactive”. In the case of CC1CCCCN1CCNC(=O)CC1Oc2ccccc2NC1=O (stereo not given), the Potency is reported as “inactive”. For COc1ccc(NC(=O)C2CC(=O)OC2c2ccccc2)cc1 (stereo not given), the Potency was “inactive”. In the case of Cc1noc(/C=C/c2ccco2)c1S(=O)(=O)N1CCC(C(=O)N2CCc3ccccc3C2)CC1, the Potency is reported as “inactive”. For O=C(/C=C1\NC2(CCCC2)Cc2ccccc21)C(=O)N/N=C/c1ccc(O)c(O)c1, the Potency was 4.47 µM (active). For Cc1cc(C(=O)NCc2ccco2)on1, the Potency was “inactive”. For CCOC(=O)c1sc(NC(=O)Nc2ccccc2)cc1C, the Potency was “inactive”. With O=C(c1ccccc1)N1CCN(C(=O)N2CCCCC2)CC1 the Potency was “inactive”. In the case of CC(C)C(=O)N=c1sc2cc(F)cc(F)c2n1C, the Potency is reported as “inactive”. With O=C1c2ccccc2C(=O)N1CCCCn1c(=O)oc2ccccc21 the Potency was “inactive”. For CCCn1c(NC(=O)c2ccc(Br)cc2)nc2ccccc21, the Potency was “inactive”. In the case of Cc1ccc(Cn2nnc3c(=O)[nH]c(C4CCN(S(=O)(=O)Cc5ccccc5)CC4)nc32)cc1, the Potency is reported as “inactive”. In the case of O=C(C1CCCN(S(=O)(=O)c2cccc3cccnc23)C1)N1CCN(c2ccccc2F)CC1 (stereo not given), the Potency is reported as “inactive”. For COc1ccc(N(C(=O)C(C)C)S(=O)(=O)c2ccc(Cl)cc2)cc1, the Potency was “inactive”. In the case of Cc1onc(-c2ccccc2)c1C(=O)N1CCN(C)CC1, the Potency is reported as “inactive”. With CCCCCCCCCCOC(=O)Cn1c(COc2ccc(Cl)cc2)[n+](C)c2ccccc21 the Potency was 8.91 µM (active). With Nc1c(C(=O)NC2CC2)sc2nc3c(c(-c4ccco4)c12)CC/C3=C/c1ccco1 the Potency was 2.24 µM (active). With O=C(CN1C(=O)/C(=C2\SC(=S)N(CCS(=O)(=O)O)C2=O)c2ccccc21)Nc1cccc(Br)c1 the Potency was 12.6 µM (active). For Oc1ccccc1/C=N/Nc1ncc(Br)cn1, the Potency was “inactive”. With CCn1nc(C(=O)N[C@@H](CCSC)c2nc3ccccc3[nH]2)c2ccccc2c1=O the Potency was “inactive”. With O=C(c1ccc([N+](=O)[O-])cc1)N(Cc1ccc(Cl)cc1)N1C(=O)CCCC1=O the Potency was “inactive”. For Cc1ccc(Nc2cc(C)nc(NCc3ccccc3)n2)cc1, the Potency was “inactive”. In the case of COCCn1nnnc1CN(CCc1ccccc1)Cc1cc2ccc(C)cc2[nH]c1=O, the Potency is reported as “inactive”. With COc1ccccc1NC(=O)N1CCN(c2ccccn2)CC1 the Potency was “inactive”. For CCOc1ccc(NC(=O)c2ccc(NC(=O)COC(=O)c3ccc(NC(=O)CC#N)cc3)cc2)cc1, the Potency was 2.82 µM (active). With O=S(=O)(NC1CCSc2ccccc21)c1ccccc1 (stereo not given) the Potency was “inactive”. For CCn1c(SCC(=O)NCCc2ccccc2)nnc1-c1cccs1, the Potency was “inactive”. With CSCC[C@H](NC(=O)C1CCN(S(=O)(=O)c2ccc(C)cc2)CC1)C(=O)NCc1ccco1 the Potency was “inactive”. With CC1=NN(c2ccc(C(=O)O)cc2)C(=O)/C1=C\c1ccc(OC(=O)c2cccs2)cc1 the Potency was 3.55 µM (active). With O=[N+]([O-])c1cc(-c2nnc(Nc3ccccc3)c3ccccc23)ccc1N1CCOCC1 the Potency was “inactive”. For CCOC(=O)C1CCCN(C(=O)c2cc(-c3ccco3)nc3ccccc23)C1 (stereo not given), the Potency was 5.62 µM (active). In the case of O=C(Nc1ncccc1Cl)c1cccc(F)c1, the Potency is reported as “inactive”. In the case of O=C(CCCN1C(=O)c2ccccc2C1=O)NC1=NCCS1, the Potency is reported as “inactive”. With O=C(Oc1ccccc1C(=O)Nc1ccccc1)c1ccccc1Br the Potency was “inactive”. In the case of NC(=O)C[C@@H]1N[C@]2(C(=O)Nc3ccccc32)[C@@H]2C(=O)N(c3cc(C(F)(F)F)ccc3Cl)C(=O)[C@H]12, the Potency is reported as “inactive”. In the case of COc1ccc2cc(CN(C(=O)Nc3ccccc3)C3CCCC3)c(=O)[nH]c2c1, the Potency is reported as “inactive”.

— PubChem BioAssay AID493169 (National Center for Advancing Translational Sciences (NCATS), 2011)
Potency is the fitted concentration of half-maximal effect.
